In PubChem BioAssay AID652048 (National Center for Advancing Translational Sciences (NCATS), 2013):
The campaign covered roughly 410,000 compounds. About 2,400 (0.59%) were called active. The full list was thinned out, with actives kept by preference. Values without a mark were called inactive. Rule as the data show it: active = max activation above about 30%; inactive = the rest. *1 amine or outer side, *2 acyl side, *3 side chain or, on linkers, in order; H or OH if unused. Where a SMILES comes first, the peptide text is derived from it. Bridges are numbered along the chain shown (N, C = ends). [ ]: non-standard residue; d: D form. The star is where a group is joined. X2 = NC1=N[C@@H]([C@H](N[*:1])C(=O)[*:2])C[C@H](O)N1; ΔAla(Z-3-ureido) = NC(=O)N/C=C(\N)C(=O)O; β3hOrn = NCCC[C@H](N)CC(=O)*; Dap = NC[C@H](N)C(=O)O

Each compound was assayed against D(3) dopamine receptor (Homo sapiens) (UniProt P35462) (assay: qHTS of D3 Dopamine Receptor Agonist: qHTS). Conditions: D3R DiscoveRx beta-arrestin cells, luminescence, 90 min; hits give high values.
Chain of D(3) dopamine receptor (Homo sapiens) (P35462 whole entry, looked up): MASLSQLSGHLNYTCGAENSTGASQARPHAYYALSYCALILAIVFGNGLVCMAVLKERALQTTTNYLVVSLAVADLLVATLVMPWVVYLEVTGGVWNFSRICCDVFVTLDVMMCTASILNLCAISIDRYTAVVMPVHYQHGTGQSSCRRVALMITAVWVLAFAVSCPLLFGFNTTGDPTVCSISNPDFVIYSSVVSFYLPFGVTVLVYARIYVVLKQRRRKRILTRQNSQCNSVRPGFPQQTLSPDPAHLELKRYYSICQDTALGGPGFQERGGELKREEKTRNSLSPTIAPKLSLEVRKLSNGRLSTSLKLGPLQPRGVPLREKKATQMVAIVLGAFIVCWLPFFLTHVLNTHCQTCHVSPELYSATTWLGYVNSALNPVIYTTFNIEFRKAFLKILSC
Method in brief: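 Agonist-mode cell screen: cells plated at 1500/well and incubated overnight at 37 °C, then exposed to library compounds for 90 min at 37 °C. Detection reagent was added for 30–60 min at room temperature, and luminescence was read.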
Also: 0% is about no effect.

Compound	max activation
Cc1cc(C(=O)Nc2cccc(C(F)(F)F)c2)c2c(C)nn(-c3cccc(F)c3)c2n1	8.25%
CNCC(O)c1ccc(O)c(O)c1 (configuration not stated)	137% (active)
O=C(O)CCCCC(=O)O	2.29%
O=C1c2cccc3cccc(c23)N1CN1CCN(c2ccccn2)CC1	7.73%
Cc1ccccc1CN1CCC(CNC(=O)c2cc3ccc4cccnc4c3[nH]2)CC1	-21.1%
CCOc1ccc(S(=O)(=O)N(CC(=O)NCCSCc2ccc(C)cc2)c2ccccc2)cc1	1.63%
COc1ccc(C(=O)NC2CCCc3c2cnn3-c2cccc(C)c2C)c(OC)n1 (configuration not stated)	48.2% (active)
NCCC[C@H](N)CC(=O)N[C@H]1CNC(=O)[C@H]([C@H]2C[C@H](O)NC(N)=N2)NC(=O)/C(=C/NC(N)=O)NC(=O)[C@H](CO)NC(=O)[C@H](CO)NC1=O (β3hOrn-[Dap]SS[ΔAla(Z-3-ureido)][X2]; lactam 1-C)	4.66%
Cc1ccc(NS(=O)(=O)c2ccc3c(c2)CC(=O)N3)cc1Cl	-10.2%
Cc1ccc(NC(=O)C2CCN(S(=O)(=O)c3cc(-c4noc(C)n4)ccc3C)CC2)c(C)c1	-12.1%
CCCC(=O)N1CCN(c2nc3c(OC)ccc(C)c3s2)CC1	3.21%
CC(=O)N1CCN(c2ccccc2NC(=S)NC(=O)c2cc3ccccc3o2)CC1	-3.88%
CCC(C)c1ccc(O)c(/C=N/O)c1 (configuration not stated)	-1.03%
COc1ccc(-c2noc(CSc3nnc(-c4ccccc4)n3-c3ccc(F)cc3)n2)c(OC)c1	-1.45%
COc1cc(C#Cc2ccc3cc(CCCO)oc(=O)c3c2)cc(OC)c1	41.1% (active)
COc1ccccc1-n1c(-c2ccc(C)cc2)cn2c3c(=O)n(C)c(=O)n(C)c3nc12	-0.938%
COc1ccc(OC)c(CN2CCN(C(=O)CNC(=O)c3cc(C)cc(C)c3)CC2)c1	48.9% (active)
Cc1ccc2c(=O)c(C(=O)c3ccc(F)cc3)cn(CC(=O)NC3CCCCC3)c2n1	-2.6%
CC(C)(C)OC(=O)N1CCN(C(=O)c2[nH]c(C(F)(F)F)nc2-c2ccccc2)CC1	-1.11%
Cc1ccc(CN2CCC(CNC(=O)c3cnn(-c4ccccc4Cl)c3C3CCN(C(=O)OC(C)(C)C)CC3)CC2)cc1	-13.6%
COc1ccc(NC(=O)c2sc3nc(-c4cc5cccc(OC)c5oc4=O)[nH]c(=O)c3c2C)cc1	-8.2%
COc1ccc(C(=O)NC(=S)Nc2ccccc2N2CCN(S(C)(=O)=O)CC2)cc1OC	34.6% (active)
